According to PubChem BioAssay AID1159580 (chemical genetic matrix, 2015):
The whole screen tested about 5,500 compounds, of which about 2,000 (36%) were called active. Inconclusive results (about 18%) are left out. Some of the results follow. Unmarked numbers belong to inactive results. No stated cut-off is given here; in the data, active means normalized growth mostly below about 0.91 (no sharp cut-off); inconclusive means no clear call, values can overlap the other calls; inactive means mostly above about 0.92.

Assay: chemical genetic growth profiling, strain panel (AID 1159580);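 further: tested at 20 µM; growth read once vehicle control cultures reached saturation at 30 °C; 1 = growth at the plate median or of vehicle wells; lower values mean less growth of the strain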
Settings: S. cerevisiae deletion strains, growth OD
[1] = locus YAR019C, strain CDC15, hits give low values
[2] = locus YBL105C, strain PKC1, hits give low values
[3] = locus YBR135W, strain CKS1, hits give low values
[4] = locus YBR136W, strain MEC1, hits give low values
[5] = locus YBR160W, strain CDC28, hits give low values
[6] = locus YDL017W, strain CDC7, hits give low values
[7] = locus YDL028C, strain MPS1, hits give low values
[8] = locus YDL101C, strain DUN1, hits give low values
[9] = locus YDL108W, strain KIN28, hits give low values
[10] = locus YDL132W, strain cdc53, hits give low values
[11] = locus YDL214C, strain PRR2, hits give low values
[12] = locus YDR052C, strain DBF4, hits give low values
[13] = locus YDR054C, strain cdc34, hits give low values
[14] = locus YDR226W, strain ADK1, hits give low values
[15] = locus YDR477W, strain SNF1, hits give low values
[16] = locus YER123W, strain YCK3, hits give low values
[17] = locus YER133W, strain GLC7, hits give low values
[18] = locus YFL009W, strain cdc4, hits give low values
[19] = locus YFL029C, strain CAK1, hits give low values
[20] = locus YFR003C, strain YPI1, hits give low values
[21] = locus YFR019W, strain FAB1, hits give low values
[22] = locus YFR028C, strain CDC14, hits give low values
[23] = locus YGR040W, strain KSS1, hits give low values
[24] = locus YGR052W, strain FMP48, hits give low values
[25] = locus YGR092W, strain DBF2, hits give low values
[26] = locus YHR030C, strain SLT2, hits give low values
[27] = locus YHR079C, strain IRE1, hits give low values
[28] = locus YHR082C, strain KSP1, hits give low values
[29] = locus YHR205W, strain SCH9, hits give low values
[30] = locus YIL147C, strain SLN1, hits give low values
[31] = locus YJL095W, strain BCK1, hits give low values
[32] = locus YJL128C, strain PBS2, hits give low values
[33] = locus YJL157C, strain FAR1, hits give low values
[34] = locus YJR016C, strain ILV3, hits give low values
[35] = locus YJR066W, strain TOR1 (second series), hits give low values
[36] = locus YJR066W, strain TOR1, hits give low values
[37] = locus YKL048C, strain ELM1, hits give low values
[38] = locus YKL067W, strain YNK1, hits give low values
[39] = locus YKL101W, strain HSL1, hits give low values
[40] = locus YKL193C, strain SDS22, hits give low values
[41] = locus YKL203C, strain TOR2, hits give low values
[42] = locus YLR113W, strain HOG1, hits give low values
[43] = locus YLR133W, strain CKI1, hits give low values
[44] = locus YLR403W, strain SFP1, hits give low values
[45] = locus YML070W, strain DAK1, hits give low values
[46] = locus YMR001C, strain CDC5, hits give low values
[47] = locus YMR205C, strain PFK2 (second series), hits give low values
[48] = locus YMR277W, strain FCP1, hits give low values
[49] = locus YNL006W, strain LST8, hits give low values
[50] = locus YNL020C, strain ARK1, hits give low values
[51] = locus YNL161W, strain CBK1, hits give low values
[52] = locus YNL183C, strain NPR1, hits give low values
[53] = locus YNL207W, strain RIO2, hits give low values
[54] = locus YNL222W, strain SSU72, hits give low values
[55] = locus YNL307C, strain MCK1 (second series), hits give low values
[56] = locus YOL078W, strain AVO1, hits give low values
[57] = locus YOL136C, strain PFK27, hits give low values
[58] = locus YOR061W, strain CKA2, hits give low values
[59] = locus YOR119C, strain RIO1, hits give low values
[60] = locus YOR231W, strain MKK1, hits give low values
[61] = locus YOR329C, strain SCD5, hits give low values
[62] = locus YPL031C, strain PHO85, hits give low values
[63] = locus YPL153C, strain RAD53, hits give low values
[64] = locus YPL204W, strain HRR25, hits give low values
[65] = locus YPL209C, strain IPL1, hits give low values
[66] = locus YPL256C, strain CLN2, hits give low values
[67] = locus YPR025C, strain CCL1, hits give low values
[68] = locus YPR106W, strain ISR1, hits give low values
[69] = locus YPR111W, strain DBF20, hits give low values
[70] = strain NNK1, hits give low values
[71] = strain TSCII, hits give low values

Brc1ccc(-c2csc(-c3cccnc3)n2)cc1
normalized growth [1]: 0.879 (active)
normalized growth [2]: 0.921
normalized growth [3]: 0.898
normalized growth [4]: 0.913
normalized growth [5]: 0.904
normalized growth [6]: 0.906
normalized growth [7]: 0.916
normalized growth [8]: 0.887 (active)
normalized growth [9]: 0.904
normalized growth [10]: 0.854 (active)
normalized growth [11]: 0.741
normalized growth [12]: 0.894 (active)
normalized growth [13]: 0.847 (active)
normalized growth [14]: 0.884 (active)
normalized growth [15]: 0.624 (active)
normalized growth [16]: 0.606 (active)
normalized growth [17]: 0.561 (active)
normalized growth [18]: 0.867 (active)
normalized growth [19]: 0.872 (active)
normalized growth [20]: 0.904
normalized growth [21]: 0.677 (active)
normalized growth [22]: 0.875 (active)
normalized growth [23]: 0.59 (active)
normalized growth [24]: 0.704
normalized growth [25]: 0.456 (active)
normalized growth [26]: 0.519 (active)
normalized growth [27]: 0.637
normalized growth [28]: 0.695
normalized growth [29]: 0.643
normalized growth [30]: 0.899
normalized growth [31]: 0.305 (active)
normalized growth [32]: 0.951
normalized growth [33]: 0.735
normalized growth [34]: 0.878 (active)
normalized growth [35]: 0.603 (active)
normalized growth [36]: 0.545
normalized growth [37]: 0.835
normalized growth [38]: 0.733 (active)
normalized growth [39]: 0.784
normalized growth [40]: 0.864 (active)
normalized growth [41]: 0.506 (active)
normalized growth [42]: 0.655 (active)
normalized growth [43]: 0.767
normalized growth [44]: 0.563 (active)
normalized growth [45]: 0.704
normalized growth [46]: 0.88 (active)
normalized growth [47]: 0.719 (active)
normalized growth [48]: 0.873 (active)
normalized growth [49]: 0.894 (active)
normalized growth [50]: 0.751
normalized growth [51]: 0.893 (active)
normalized growth [52]: 0.55 (active)
normalized growth [53]: 0.846 (active)
normalized growth [54]: 0.902
normalized growth [55]: 0.702
normalized growth [56]: 0.866 (active)
normalized growth [57]: 0.709
normalized growth [58]: 0.792
normalized growth [59]: 0.54 (active)
normalized growth [60]: 0.647
normalized growth [61]: 0.883 (active)
normalized growth [62]: 0.533 (active)
normalized growth [63]: 0.449 (active)
normalized growth [64]: 0.46 (active)
normalized growth [65]: 0.893 (active)
normalized growth [66]: 0.679 (active)
normalized growth [67]: 0.894 (active)
normalized growth [68]: 0.903
normalized growth [69]: 0.918
normalized growth [70]: 0.871 (active)
normalized growth [71]: 0.86 (active)

Clc1ccccc1-c1csc(-c2cccnc2)n1
normalized growth [1]: 0.893
normalized growth [2]: 0.934
normalized growth [3]: 0.924
normalized growth [4]: 0.929
normalized growth [5]: 0.923
normalized growth [6]: 0.928
normalized growth [7]: 0.923
normalized growth [8]: 0.913 (active)
normalized growth [9]: 0.924
normalized growth [10]: 0.932
normalized growth [11]: 0.822
normalized growth [12]: 0.917
normalized growth [13]: 0.848 (active)
normalized growth [14]: 0.931
normalized growth [15]: 0.649 (active)
normalized growth [16]: 0.673
normalized growth [17]: 0.565 (active)
normalized growth [18]: 0.932
normalized growth [19]: 0.889
normalized growth [20]: 0.93
normalized growth [21]: 0.783
normalized growth [22]: 0.939
normalized growth [23]: 0.647 (active)
normalized growth [24]: 0.769
normalized growth [25]: 0.541
normalized growth [26]: 0.591 (active)
normalized growth [27]: 0.636
normalized growth [28]: 0.894
normalized growth [29]: 0.758
normalized growth [30]: 0.922
normalized growth [31]: 0.247 (active)
normalized growth [32]: 0.926
normalized growth [33]: 0.773
normalized growth [34]: 0.902
normalized growth [35]: 0.686
normalized growth [36]: 0.67
normalized growth [37]: 0.968
normalized growth [38]: 0.866
normalized growth [39]: 0.9
normalized growth [40]: 0.88 (active)
normalized growth [41]: 0.572 (active)
normalized growth [42]: 0.694 (active)
normalized growth [43]: 0.842
normalized growth [44]: 0.662
normalized growth [45]: 0.787
normalized growth [46]: 0.913
normalized growth [47]: 0.864
normalized growth [48]: 0.869 (active)
normalized growth [49]: 0.913
normalized growth [50]: 0.838
normalized growth [51]: 0.919
normalized growth [52]: 0.829
normalized growth [53]: 0.86 (active)
normalized growth [54]: 0.916
normalized growth [55]: 0.82
normalized growth [56]: 0.89
normalized growth [57]: 0.819
normalized growth [58]: 0.896
normalized growth [59]: 0.609 (active)
normalized growth [60]: 0.756
normalized growth [61]: 0.902 (active)
normalized growth [62]: 0.566 (active)
normalized growth [63]: 0.563 (active)
normalized growth [64]: 0.553 (active)
normalized growth [65]: 0.909
normalized growth [66]: 0.774 (active)
normalized growth [67]: 0.915
normalized growth [68]: 0.932
normalized growth [69]: 0.938
normalized growth [70]: 0.932
normalized growth [71]: 0.874 (active)

CN(C)C/C=C(/c1ccc(Br)cc1)c1cccnc1
normalized growth (locus YAL040C, strain CLN3, hits give low values): 0.964
normalized growth (locus YCL061C, strain MRC1 (second series), hits give low values): 0.999
normalized growth (locus YDR363W, strain ESC2, hits give low values): 0.984
normalized growth (locus YER002W, strain NOP16, hits give low values): 0.992
normalized growth (locus YMR307W, strain GAS1, hits give low values): 1.02
normalized growth (locus YNL175C, strain NOP13, hits give low values): 0.975
normalized growth (locus YNL197C, strain WHI3, hits give low values): 1
normalized growth (locus YNL224C, strain SQS1, hits give low values): 1
normalized growth (locus YNL322C, strain KRE1, hits give low values): 0.926
normalized growth (locus YOR083W, strain WHI5 (second series), hits give low values): 0.994
normalized growth (locus YPL055C, strain LGE1, hits give low values): 0.997
normalized growth (locus YPL241C, strain CIN2, hits give low values): 0.998
